Reference: PubChem BioAssay AID1159580 (chemical genetic matrix, 2015)
Screen size: about 5,500 compounds; about 2,000 (36%) were called active. Not shown: some 18% with an inconclusive outcome. No stated cut-off is given here; in the data, active means normalized growth mostly below about 0.91 (no sharp cut-off); inconclusive means no clear call, values can overlap the other calls; inactive means mostly above about 0.92. Some of the results follow.

Assay: chemical genetic growth profiling, strain panel (AID 1159580);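 further: tested at 20 µM; growth read once vehicle control cultures reached saturation at 30 °C; 1 = growth at the plate median or of vehicle wells; lower values mean less growth of the strain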
Conditions: S. cerevisiae deletion strains, growth OD

Measured: normalized growth

Clc1cccc(Cl)c1C1CC(c2ccccc2)=Nc2ccccc2S1 (stereo unspecified)
inactive: locus YAR019C, strain CDC15, hits give low values 0.986 | locus YBL105C, strain PKC1, hits give low values 0.986 | locus YBR135W, strain CKS1, hits give low values 0.993 | locus YBR136W, strain MEC1, hits give low values 0.962 | locus YBR160W, strain CDC28, hits give low values 0.988 | locus YDL017W, strain CDC7, hits give low values 0.98 | locus YDL028C, strain MPS1, hits give low values 0.99 | locus YDL101C, strain DUN1, hits give low values 0.984 | locus YDL108W, strain KIN28, hits give low values 0.989 | locus YDL132W, strain cdc53, hits give low values 0.994 | locus YDL214C, strain PRR2, hits give low values 0.978 | locus YDR052C, strain DBF4, hits give low values 0.982 | locus YDR054C, strain cdc34, hits give low values 0.978 | locus YDR226W, strain ADK1, hits give low values 0.982 | locus YDR477W, strain SNF1, hits give low values 0.979 | locus YER123W, strain YCK3, hits give low values 0.981 | locus YER133W, strain GLC7, hits give low values 0.981 | locus YFL009W, strain cdc4, hits give low values 0.989 | locus YFL029C, strain CAK1, hits give low values 0.98 | locus YFR003C, strain YPI1, hits give low values 0.989 | locus YFR019W, strain FAB1, hits give low values 0.986 | locus YFR028C, strain CDC14, hits give low values 0.985 | locus YGR040W, strain KSS1, hits give low values 0.967 | locus YGR052W, strain FMP48, hits give low values 1.07 | locus YGR092W, strain DBF2, hits give low values 0.989 | locus YHR030C, strain SLT2, hits give low values 0.987 | locus YHR079C, strain IRE1, hits give low values 0.992 | locus YHR082C, strain KSP1, hits give low values 1.02 | locus YHR205W, strain SCH9, hits give low values 0.936 | locus YIL147C, strain SLN1, hits give low values 0.981 | locus YJL095W, strain BCK1, hits give low values 1 | locus YJL128C, strain PBS2, hits give low values 0.958 | locus YJL157C, strain FAR1, hits give low values 0.988 | locus YJR016C, strain ILV3, hits give low values 0.992 | locus YJR066W, strain TOR1 (second series), hits give low values 0.95 | locus YJR066W, strain TOR1, hits give low values 0.991 | locus YKL048C, strain ELM1, hits give low values 0.982 | locus YKL067W, strain YNK1, hits give low values 0.974 | locus YKL101W, strain HSL1, hits give low values 0.966 | locus YKL193C, strain SDS22, hits give low values 0.991 | locus YKL203C, strain TOR2, hits give low values 1.02 | locus YLR113W, strain HOG1, hits give low values 0.93 | locus YLR133W, strain CKI1, hits give low values 0.977 | locus YLR403W, strain SFP1, hits give low values 0.973 | locus YML070W, strain DAK1, hits give low values 0.981 | locus YMR001C, strain CDC5, hits give low values 0.986 | locus YMR205C, strain PFK2 (second series), hits give low values 0.979 | locus YMR277W, strain FCP1, hits give low values 0.991 | locus YNL006W, strain LST8, hits give low values 0.995 | locus YNL020C, strain ARK1, hits give low values 0.985 | locus YNL161W, strain CBK1, hits give low values 0.981 | locus YNL183C, strain NPR1, hits give low values 0.997 | locus YNL207W, strain RIO2, hits give low values 0.985 | locus YNL222W, strain SSU72, hits give low values 0.995 | locus YNL307C, strain MCK1 (second series), hits give low values 0.999 | locus YOL078W, strain AVO1, hits give low values 0.99 | locus YOL136C, strain PFK27, hits give low values 0.973 | locus YOR061W, strain CKA2, hits give low values 0.978 | locus YOR119C, strain RIO1, hits give low values 0.997 | locus YOR231W, strain MKK1, hits give low values 0.988 | locus YOR329C, strain SCD5, hits give low values 0.978 | locus YPL031C, strain PHO85, hits give low values 0.982 | locus YPL153C, strain RAD53, hits give low values 0.982 | locus YPL204W, strain HRR25, hits give low values 0.99 | locus YPL209C, strain IPL1, hits give low values 0.988 | locus YPL256C, strain CLN2, hits give low values 0.947 | locus YPR025C, strain CCL1, hits give low values 0.987 | locus YPR106W, strain ISR1, hits give low values 0.981 | locus YPR111W, strain DBF20, hits give low values 0.983 | strain NNK1, hits give low values 0.99 | strain TSCII, hits give low values 0.986
